Screen size: about 340,000 compounds; about 6,900 (2%) were called active. The sample holds actives, similar compounds and a random draw of the others, so the mix is not that of the screen. Unmarked numbers belong to inactive results. Cut-off read from the data, not from the text of the source: active = inhibition above about 30%; inactive = below that, where a call was filed.
The molecules below were run against D(2) dopamine receptor (Homo sapiens) (UniProt P14416) (assay: HTS Assay for Allosteric Antagonists of the Human D2 Dopamine Receptor: Primary Screen for Antagonists). Details: HEK293 TREx D2 cells, calcium flux, dopamine EC80; at 10 µM; stronger effect = higher value.
Sequence of D(2) dopamine receptor (Homo sapiens) (P14416 whole entry, looked up): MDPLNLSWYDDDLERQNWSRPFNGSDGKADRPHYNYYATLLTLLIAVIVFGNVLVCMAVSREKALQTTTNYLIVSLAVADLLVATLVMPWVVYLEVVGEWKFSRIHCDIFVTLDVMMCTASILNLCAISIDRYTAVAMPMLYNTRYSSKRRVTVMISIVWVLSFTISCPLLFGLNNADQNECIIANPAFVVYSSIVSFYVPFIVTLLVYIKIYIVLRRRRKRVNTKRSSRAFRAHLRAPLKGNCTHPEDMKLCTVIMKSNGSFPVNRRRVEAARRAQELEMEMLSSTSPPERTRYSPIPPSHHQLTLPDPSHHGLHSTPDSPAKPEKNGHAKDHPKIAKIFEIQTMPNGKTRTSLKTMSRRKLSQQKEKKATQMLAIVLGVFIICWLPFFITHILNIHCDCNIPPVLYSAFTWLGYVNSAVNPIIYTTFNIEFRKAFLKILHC
Method in brief: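 Tetracycline-induced HEK293 TREx cells expressing D2 receptor forced-coupled to calcium signalling, loaded with no-wash calcium dye. Compounds added and calcium flux read 180 s, then dopamine added at EC80 and read a further 180 s.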
Note: 0% is about no effect.

Row | Structure (SMILES) | inhibition
1 | O=S(=O)(c1cccs1)N1CCN(CCOc2ccccc2)CC1 | -9.4%
2 | COC(=O)C1CCN(C(=O)c2cc(=O)[nH]c3ccccc23)CC1 | 17.7%
3 | CC(C)C(=O)Nc1cccc(NC(=S)NC(=O)C(c2ccccc2)c2ccccc2)c1 | -3.17%
4 | NS(=O)(=O)c1ccc(-c2ccc(/C=C3\SC(=O)NC3=O)o2)cc1 | 47.3% (active)
5 | Cc1noc(C)c1S(=O)(=O)N(CC(=O)NCc1ccc(Cl)cc1)c1ccc2c(c1)OCO2 | 1.26%
6 | N#Cc1ccc(OCC(=O)NC(=O)NC2CCS(=O)(=O)C2)cc1 (stereo unspecified) | 39.2% (active)
7 | Cc1ccc2oc(=O)c3cnn(CC(=O)N4CCN(c5ccccn5)CC4)c3c2c1 | -21.9%
8 | CC1CN(C(=O)CCC(=O)NC2CCN(Cc3ccccc3)CC2)c2ccccc2O1 (stereo unspecified) | -8.98%
9 | Cn1nc(C(=O)OCC(=O)N(Cc2ccccc2)C(C)(C)C)c2ccccc2c1=O | -16.5%
10 | CC(C)(COC(=O)Nc1ccccc1)COC(=O)Nc1ccccc1 | -9.72%
11 | CCc1ccc(CN(C)C(C)C(=O)Nc2ccc(S(=O)(=O)N3CCCC3)cc2)cc1 (stereo unspecified) | 12.7%
12 | CCN(CC)CCNC(=O)CCCCCn1c(=O)[nH]c2cc(C(=O)OC)ccc2c1=O | -2.71%
13 | Cc1cc(CNC(=O)c2cccc([N+](=O)[O-])c2)c2ccccc2n1 | 49.1% (active)
14 | CCc1nn(CC(=O)N2CCN(CC)CC2)c(=O)c2cccn12 | 1.45%
15 | COc1ccccc1N1CCN(CC(=O)Nc2ccnn2C2CCCC2)CC1 | 14.3%
16 | Cc1ccc(NC(=S)N(CCCN2CCC(C)CC2)Cc2ccco2)cc1 | 34.7% (active)
17 | c1ccc(COc2nsnc2N2CCOCC2)cc1 | -11.6%
18 | O=C(c1ccc(F)cc1)C1CCN(Cc2cn[nH]c2-c2ccccc2)CC1 | 56% (active)
19 | CCOc1ccc(NC(=O)Nc2ccc(N(C)C(C)=O)cc2)cc1 | 31.6% (active)
20 | COC(=O)c1sc(NC(=O)COC(=O)C2CCC2)c(C(=O)OC)c1C | 3.68%
21 | CC(C)C(=O)Nc1c2c(nn1-c1ccccc1)CSC2 | 7.83%

Row | Structure (SMILES) | inhibition
22 | Cc1ccc(C(CC(=O)O)NC(=O)c2ccc(S(=O)(=O)N3CCCC3)cc2)cc1 (stereo unspecified) | 8.12%
23 | CC(=O)Nc1ccc(NC(=O)CSc2nnc(C3CC3)n2-c2ccccc2)cc1 | 2.45%
24 | CC(C)N(C(=O)CSc1nnc(NC2CC2)s1)c1ccccc1 | -9.12%
25 | CCNS(=O)(=O)c1ccc(NC(=O)Nc2cccc(C(F)(F)F)c2)cc1 | 38.4% (active)
26 | CC(C)C(=O)Nc1cccc(NC(=O)c2ccc([N+](=O)[O-])cc2Cl)c1 | 39.3% (active)
27 | CCOc1ccc(NC(=O)CN(C)C(=O)CSc2ccccc2)cc1OCC | 13.7%
28 | CCN(CC(=O)NCc1ccc(Cl)cc1)C(=O)CSc1ccccc1 | -4.45%
29 | CCCS(=O)(=O)N1CCCC(C(=O)N2CCN(c3ccccc3)CC2)C1 (stereo unspecified) | 6.48%
30 | CC(=O)NC12CC3CC(C1)CC(C(=O)N1CCN(C(=O)c4ccco4)CC1)(C3)C2 | -36.2%
31 | COc1cc(CNCc2ccc(OC)c3ccccc23)cc(OC)c1OC | 33% (active)
32 | CCn1c(COc2ccccc2)nnc1SCC(=O)NCc1ccco1 | -10.2%
33 | CN(CC(=O)Nc1ccc(F)c(F)c1F)C(=O)C1CC(=O)N(C2CCCC2)C1 (stereo unspecified) | -11.5%
34 | Cc1ccc(CN2CC(C(=O)NNC(=O)Cn3ccc(C(F)(F)F)n3)CC2=O)cc1 (stereo unspecified) | 9.85%
35 | COc1ccc(CN2CC(C(=O)NC3CCCCC3)CC2=O)cc1 (stereo unspecified) | 9.38%
36 | COc1ccc(C)cc1S(=O)(=O)Nc1cc2c3c(c1)CCC(=O)N3CCC2 | 6.3%
37 | CC(=O)c1ccc(N2CCN(C(=O)c3ccc(Cl)c(S(=O)(=O)NC4CC4)c3)CC2)c(F)c1 | 8.05%
38 | COc1cc(/C=N/NC(=O)Cc2ccccc2)cc(OC)c1OC | 1.38%
39 | CN1CCN(/N=C/c2ccc(-c3ccc([N+](=O)[O-])cc3)o2)CC1 | 11.1%
40 | Cc1ccsc1C(=O)NC1CCCCC1C (stereo unspecified) | -11.1%
41 | COc1ccccc1N1CCN(C(=O)c2cc3c(-c4ccc(Cl)cc4)nn(C)c3s2)CC1 | 31% (active)
42 | COc1ccc(C(=O)NC2CC2)cc1OC1CCN(Cc2ccc(SC)cc2)CC1 | 2.51%

Row | Structure (SMILES) | inhibition
43 | COc1ccc(C2=NN(C(=O)CSc3nnnn3C)C(c3ccco3)C2)cc1 (stereo unspecified) | -18.6%
44 | Cc1cccc(NS(=O)(=O)c2cccc(C(=O)NNC(=O)c3ccccc3O)c2)c1 | -12.1%
45 | Cc1ccccc1Nc1nc(N)nc(COC(=O)CCC(=O)c2ccc(F)cc2)n1 | 2.44%
46 | O=C(NNC(=O)c1cc(S(=O)(=O)N2CCCCC2)ccc1Cl)c1ccccc1O | 9.25%
47 | N#Cc1ccc(C(c2ccc(C#N)cc2)n2cncn2)cc1 | 48.6% (active)
48 | O=C(Nc1ccccc1)C1CC(=O)n2c(nc3ccccc32)N1 (stereo unspecified) | 33.6% (active)
49 | Cc1ccn2cc(C(=O)NC3CCN(Cc4ccccc4)CC3)nc2c1 | 15.3%
50 | CCN(c1ccccc1)S(=O)(=O)c1cccc(C(=O)NCc2ccccc2CN2CCOCC2)c1 | -43%
51 | O=C(Nn1cnc2ccccc2c1=O)c1ccc([N+](=O)[O-])cc1Cl | -1.86%
52 | Cc1ccc(C(C)C)cc1OCCN1CCCC1 | -14.6%
53 | COc1cccc(C(=O)NNC(=O)c2cccc(F)c2)c1 | 0.993%
54 | Cn1c(=O)c2ccccc2n(CC(=O)Nc2ccc3c(c2)OCCO3)c1=O | 0.133%
55 | Cc1ccc(NC(=O)OCCNC(=O)c2ccncc2)cc1 | -36.9%
56 | CSc1nc(-c2ccco2)nn1C(=O)CCc1ccccc1 | 10.1%
57 | CC(OC(=O)Cc1ccc(F)cc1)C(=O)N1CCc2ccccc21 (stereo unspecified) | -8.93%
58 | Cc1ccc(CN2CCCOCCS2(=O)=O)cc1 | -5.42%
59 | CCOc1cccc2cc(C(=O)OCC(=O)Nc3c(C)cccc3CC)c(=O)oc12 | 17.6%
60 | OCCC1CN(Cc2cnc(-c3ccccc3)s2)CCN1CCc1ccccc1 (stereo unspecified) | -6.7%
61 | Cc1cc(C(=O)N/N=C/c2ccccc2[N+](=O)[O-])c(C)o1 | 2.69%

From PubChem BioAssay AID485344 (National Center for Advancing Translational Sciences (NCATS), 2010)
